Experimental findings from PubChem BioAssay are described below.

The nature of test [1]: antimalarial activity against Dd2 strain (AID 2302;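 active means growth inhibition above 50% at the single 2 µM test dose, taken to imply half-maximal potency below 2 µM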;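 further: 0% = DMSO untreated growth and 100% = chloroquine plus artemisinin killed control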). As to conditions: P. falciparum Dd2 in RBCs, LDH growth readout, 72 h; at 2 µM; active compounds read high.
Test [2] is described as follows: human hepatoma cell viability loss – ATP luminescence, cytotoxicity control for P. falciparum antimalarial project, primary screen (AID 2303;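 active means inhibition above 50%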;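 further: 0% = DMSO wells and 100% = digitonin-killed cells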). As to conditions: HepG2 viability, 24-48 h, at 10 µM, active compounds read high.
Test [3] concerns the target L-lactate dehydrogenase (Plasmodium falciparum (isolate CDC / Honduras)) (UniProt Q27743). Put plainly: PfLDH activity inhibition – cell lysate, 3D7 strain, counter-screen for P. falciparum growth inhibition project (AID 2304).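 Further: 0% = vehicle and 100% = reference inhibitor.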 As to conditions: P. falciparum 3D7 crude extract, LDH APAD/NBT absorbance; at 2 µM; active compounds read high. Background: The purpose of a counterscreen is to sort out artefacts and off-target activity.

A short description of test [4]: inhibition of 3D7 malaria parasite growth – strain 3D7 (AID 2306).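 Further: 0% = DMSO wells and 100% = chloroquine plus artemisinin control wells.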 As to conditions: P. falciparum 3D7 erythrocytic growth, LDH absorbance, 72 h; at 2 µM; active compounds read high.
In test [5] the target is Calcium-dependent protein kinase 1 (Plasmodium falciparum (isolate 3D7)) (UniProt P62344). Put plainly: PfCDPK1 kinase inhibitors, biochemical, TCAMS library (AID 1159585; cut-off not given, nearly all actives have IC50 up to about 0.98 µM;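 further: inhibitors leave more ATP so luminescence rises with inhibition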). As to conditions: recombinant PfCDPK1, Kinase-Glo ATP depletion luminescence. (Kinase-Glo reads ATP consumption through a luciferase reaction.)
Test [6] has as its target Plasmodium falciparum protein kinase 6 (PK6, PF3D7_1337100) (UniProt Q8IDW1). The test is described as follows: PfPK6 kinase inhibitors, biochemical, TCAMS library (AID 1159586). As to conditions: recombinant PfPK6, Kinase-Glo ATP depletion luminescence.
For test [7], the target named is Protein kinase 7 (PK7), Plasmodium falciparum 3D7 (PF3D7_0213400) (UniProt Q7YTF7). Put plainly: inhibition of Plasmodium PK7 catalytic activity – biochemical, TCAMS antimalarial set, Kinase-Glo luminescence (AID 1159587). As to conditions: recombinant PfPK7, Kinase-Glo ATP depletion luminescence.
For test [8], the target named is Calcium-dependent protein kinase 4 (Plasmodium falciparum (isolate 3D7)) (UniProt Q8IBS5). The test is described as follows: PfCDPK4 kinase inhibitors, biochemical, TCAMS library (AID 1159588; cut-off not given, nearly all actives have IC50 up to about 0.91 µM). As to conditions: recombinant PfCDPK4, Kinase-Glo ATP depletion luminescence.

A number with no mark means an inactive call. For some assays here: Measured potencies and affinities stand elsewhere. Calls of active or inactive are those of the source. Unless noted, how the calls were made is not given here.

Calcium-dependent protein kinase 4 (Plasmodium falciparum (isolate 3D7)), sequence (Q8IBS5 whole entry, looked up): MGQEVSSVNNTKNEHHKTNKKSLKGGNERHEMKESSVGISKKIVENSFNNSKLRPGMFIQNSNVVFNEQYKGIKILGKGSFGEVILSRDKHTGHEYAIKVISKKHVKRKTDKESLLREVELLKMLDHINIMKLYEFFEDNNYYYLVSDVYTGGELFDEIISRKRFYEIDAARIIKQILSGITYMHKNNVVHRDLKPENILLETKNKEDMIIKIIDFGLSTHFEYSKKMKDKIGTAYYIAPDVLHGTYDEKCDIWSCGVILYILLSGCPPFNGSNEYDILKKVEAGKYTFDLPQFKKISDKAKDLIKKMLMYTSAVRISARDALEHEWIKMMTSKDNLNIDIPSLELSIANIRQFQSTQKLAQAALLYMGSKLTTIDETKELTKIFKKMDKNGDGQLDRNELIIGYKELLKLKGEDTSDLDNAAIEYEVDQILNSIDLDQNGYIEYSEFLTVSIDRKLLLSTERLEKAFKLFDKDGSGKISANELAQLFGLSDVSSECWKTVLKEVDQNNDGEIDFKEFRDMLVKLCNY
L-lactate dehydrogenase (Plasmodium falciparum (isolate CDC / Honduras)), sequence (Q27743 whole entry, looked up): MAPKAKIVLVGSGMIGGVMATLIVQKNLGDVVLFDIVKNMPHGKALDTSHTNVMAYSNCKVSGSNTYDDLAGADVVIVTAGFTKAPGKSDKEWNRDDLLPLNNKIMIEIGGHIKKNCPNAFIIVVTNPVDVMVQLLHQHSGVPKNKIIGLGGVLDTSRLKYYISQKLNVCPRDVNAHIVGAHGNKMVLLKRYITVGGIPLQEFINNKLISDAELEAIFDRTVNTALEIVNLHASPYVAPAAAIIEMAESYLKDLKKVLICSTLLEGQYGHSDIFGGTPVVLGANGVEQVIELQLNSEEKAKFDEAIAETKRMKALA
Calcium-dependent protein kinase 1 (Plasmodium falciparum (isolate 3D7)), sequence (P62344 whole entry, looked up): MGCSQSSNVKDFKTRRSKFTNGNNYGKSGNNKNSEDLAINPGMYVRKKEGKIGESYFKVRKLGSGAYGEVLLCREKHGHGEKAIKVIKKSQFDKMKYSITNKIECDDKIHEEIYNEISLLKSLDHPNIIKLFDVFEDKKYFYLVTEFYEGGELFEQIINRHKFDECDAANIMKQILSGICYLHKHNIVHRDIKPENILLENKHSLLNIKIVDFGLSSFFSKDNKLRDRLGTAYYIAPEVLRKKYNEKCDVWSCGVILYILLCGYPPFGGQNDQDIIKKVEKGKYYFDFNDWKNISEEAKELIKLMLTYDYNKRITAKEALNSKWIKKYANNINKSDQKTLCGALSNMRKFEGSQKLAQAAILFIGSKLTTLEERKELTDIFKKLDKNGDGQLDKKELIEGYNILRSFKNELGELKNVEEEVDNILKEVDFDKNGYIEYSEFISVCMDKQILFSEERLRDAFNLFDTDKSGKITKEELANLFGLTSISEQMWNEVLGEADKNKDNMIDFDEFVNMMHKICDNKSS
Plasmodium falciparum protein kinase 6 (PK6, PF3D7_1337100), sequence (Q8IDW1 1-305): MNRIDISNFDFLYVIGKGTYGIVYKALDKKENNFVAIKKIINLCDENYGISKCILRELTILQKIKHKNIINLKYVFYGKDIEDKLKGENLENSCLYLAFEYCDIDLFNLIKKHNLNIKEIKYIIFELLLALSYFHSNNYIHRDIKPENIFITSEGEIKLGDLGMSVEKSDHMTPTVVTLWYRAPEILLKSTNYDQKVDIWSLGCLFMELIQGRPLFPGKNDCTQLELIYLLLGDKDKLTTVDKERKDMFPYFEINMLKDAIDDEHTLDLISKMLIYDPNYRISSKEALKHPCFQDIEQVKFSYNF
Protein kinase 7 (PK7), Plasmodium falciparum 3D7 (PF3D7_0213400), sequence (Q7YTF7 1-343): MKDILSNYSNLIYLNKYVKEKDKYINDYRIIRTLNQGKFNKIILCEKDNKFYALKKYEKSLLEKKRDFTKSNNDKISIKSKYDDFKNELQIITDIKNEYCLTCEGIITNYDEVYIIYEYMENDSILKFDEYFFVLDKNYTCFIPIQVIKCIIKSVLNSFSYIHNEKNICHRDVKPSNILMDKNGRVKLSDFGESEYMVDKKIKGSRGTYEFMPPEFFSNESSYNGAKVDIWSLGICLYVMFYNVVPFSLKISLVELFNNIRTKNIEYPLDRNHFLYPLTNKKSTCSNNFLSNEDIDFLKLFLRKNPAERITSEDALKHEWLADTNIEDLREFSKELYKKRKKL

Take `COc1ccc2nccc([C@@H](O)CN3CCC(NC(=O)c4ccc(Cl)c([N+](=O)[O-])c4)CC3)c2c1`: the growth inhibition was 43% in test [1] and 88% (active) in test [4]. Further, the inhibition (as a rule, the drop in the measured response relative to a control, in per cent) was 14% in test [2] and -1% in test [3]. In addition, the result in test [5], in test [6], in test [7] and in test [8] was inactive.

With `O=C(Nc1cccc(CN2CCCN(Cc3ccc(O)cc3)CC2)c1)c1cc2ccccc2o1`, the growth inhibition in test [1] was 62% (active); in test [4], 95% (active). Besides, the inhibition was 10% in test [2] and 0% in test [3]. Moreover, the outcome in test [5], in test [6], in test [7] and in test [8] was inactive.

In the case of `COc1ccc2nccc([C@@H](O)CN3CCC(NC(=O)C(=Cc4ccc(C#N)cc4)c4ccc(-c5ccccc5)cc4)CC3)c2c1`, the growth inhibition in test [1] was 84% (active); in test [4], 101% (active). The figures for the inhibition in test [2] and in test [3] were 5% and -5%, respectively. The outcome in test [5], in test [6], in test [7] and in test [8] was inactive.

In the case of `COc1cc(Cc2cnc(NCCN3CCNCC3)nc2N)ccc1OCc1ccc(C(F)(F)F)cc1`, the growth inhibition was 4% in test [1] and 98% (active) in test [4]. Further, the inhibition is 12% in test [2] and 4% in test [3]. Besides, the outcome in test [5], in test [6], in test [7] and in test [8] was inactive.

Consider `OC(CNCCc1ccccc1)Cn1c2ccc(Cl)cc2c2cc(Cl)ccc21` (configuration not stated), for which the figures for the growth inhibition in test [1] and in test [4] were 96% (active) and 98% (active), respectively. The inhibition in test [2] is 53% (active); in test [3], 8%. For the same compound, the outcome in test [5], in test [6], in test [7] and in test [8] was inactive.

Consider `Nc1nccc2ccc(-c3ccc(OCc4ccccc4)cc3)cc12`, for which the growth inhibition in test [1] is 67% (active); in test [4], 101% (active). The inhibition in test [2] was 40%; in test [3], -8%. The result in test [5], in test [6], in test [7] and in test [8] was inactive.

Turning to `COc1ccccc1CNc1ncc(-c2ccsc2)c(-c2nccs2)n1`, the values for the growth inhibition in test [1] and in test [4] were 84% (active) and 91% (active), respectively. Besides, the results for the inhibition in test [2] and in test [3] were 14% and 2%, respectively. The outcome in test [5], in test [6], in test [7] and in test [8] was inactive.

In the case of `COc1cc(Cl)c(C)cc1N(Cc1ccccc1-c1ccccc1)S(=O)(=O)c1ccc(C(F)(F)F)cc1`, the growth inhibition in test [1] is 62% (active); in test [4], 90% (active). Further, the figures for the inhibition in test [2] and in test [3] were 23% and -2%, respectively. The result in test [5], in test [6], in test [7] and in test [8] was inactive.

As for `COc1ccc(C2CC(=O)C3=C(C2)NC(C)=C(C(=O)OC(C)C)C3c2ccc(O)cc2)cc1OC` (configuration not stated), the growth inhibition was 98% (active) in test [1] and 99% (active) in test [4]. The results for the inhibition in test [2] and in test [3] were -1% and -3%, respectively. Further, the outcome in test [5], in test [6], in test [7] and in test [8] was inactive.

Turning to `CC[C@H](C)CNC(=O)c1cccc(-c2cccc(CN3CCC(N4CCCC4)CC3)c2)n1`, the values for the growth inhibition in test [1] and in test [4] were 86% (active) and 101% (active), respectively. Further, the inhibition in test [2] is 9%; in test [3] it was 1%. In addition, the result in test [5], in test [6], in test [7] and in test [8] was inactive.

`Cc1cc(C)nc(-n2[nH]c(C)c(Cc3ccc(C(C)(C)C)cc3)c2=O)n1`: the growth inhibition in test [1] was 61% (active); in test [4], 88% (active). Also, the inhibition was -9% in test [2] and -1% in test [3]. Also, the result in test [5], in test [6], in test [7] and in test [8] was inactive.

Regarding `CCn1c(SC)nnc1C1CCCN(CC(=O)Nc2nc3ccc(OC)cc3s2)C1` (configuration not stated), the growth inhibition was 81% (active) in test [1] and 97% (active) in test [4]. Also, the inhibition in test [2] was -3%; in test [3], 0%. Further, the result in test [5], in test [6], in test [7] and in test [8] was inactive.

With `CC(C)N1CCN(CCCNc2c3ccccc3nc3ccccc23)CC1`, the growth inhibition is 1% in test [1] and 100% (active) in test [4]. Moreover, the inhibition in test [2] is 29%; in test [3] it was 8%. For the same compound, the result in test [5], in test [6], in test [7] and in test [8] was inactive.

As for `Cc1cc(CN2CC[C@H](NC(=O)c3ccc(Cl)c(Cl)c3)C2)ccc1OCCN1CCNCC1`, the growth inhibition is 1% in test [1] and 94% (active) in test [4]. For the same compound, the inhibition in test [2] is 15%; in test [3], -1%. Moreover, the result in test [5], in test [6], in test [7] and in test [8] was inactive.

Regarding `COc1ccc(CNC2CCN(C)CC2)cc1-c1ccc(S(=O)(=O)NCCc2ccccn2)cc1`, the growth inhibition is 17% in test [1] and 93% (active) in test [4]. In addition, the inhibition in test [2] was 13%; in test [3] it was -5%. For the same compound, the result in test [5], in test [6], in test [7] and in test [8] was inactive.

Take `CCOc1cc(C)ccc1N(C1CCN(CCCCNC(=O)c2ccc(-c3ccc(C(F)(F)F)cc3)cc2)CC1)S(=O)(=O)c1ccccc1`: the growth inhibition was 85% (active) in test [1] and 88% (active) in test [4]. Besides, the inhibition in test [2] is 14%; in test [3], -4%. Also, the result in test [5], in test [6], in test [7] and in test [8] was inactive.

As for `COc1ccccc1NC(=O)Nc1ccc(-c2cccc(-c3nc4ccccc4[nH]3)c2)cc1`, the growth inhibition in test [1] was 25%; in test [4], 101% (active). The values for the inhibition in test [2] and in test [3] were 42% and 0%, respectively. The outcome in test [5], in test [6], in test [7] and in test [8] was inactive.

`COC(=O)c1cccc(CNCc2ccc(-c3ccc(-c4nc5ccc(F)cc5[nH]4)s3)cc2)c1`: the growth inhibition in test [1] is 82% (active); in test [4] it was 101% (active). Moreover, the inhibition in test [2] was 4%; in test [3], 7%. The result in test [5], in test [6], in test [7] and in test [8] was inactive.

`COc1ccc(-c2ccc(CN(C)C3CCC(NC(=O)c4cc5ccccc5[nH]4)CC3)cc2)cn1` (configuration not stated): the growth inhibition is 2% in test [1] and 88% (active) in test [4]. In addition, the inhibition was 31% in test [2] and -1% in test [3]. Further, the result in test [5], in test [6], in test [7] and in test [8] was inactive.
